Assay outcomes from PubChem BioAssay.
Compounds with a hit are over-represented: about 7.7% of the library has one in this group of screens.
Giardia FBPA inh: inhibitors of Giardia lamblia fructose-1,6-bisphosphate aldolase; A8B2U2; purified Giardia FBPA; Potency, µM (highest dose often 59.6 µM), inactives show top-dose activity, negative = inhibition, hits mostly inhibitors; hit rate 0.71% among 290,000; AID 2451; further: potency means the concentration at half of the fitted maximal effect; nearly all actives have a fitted effect of over 55% in size
Target sequence (A8B2U2 whole entry, looked up): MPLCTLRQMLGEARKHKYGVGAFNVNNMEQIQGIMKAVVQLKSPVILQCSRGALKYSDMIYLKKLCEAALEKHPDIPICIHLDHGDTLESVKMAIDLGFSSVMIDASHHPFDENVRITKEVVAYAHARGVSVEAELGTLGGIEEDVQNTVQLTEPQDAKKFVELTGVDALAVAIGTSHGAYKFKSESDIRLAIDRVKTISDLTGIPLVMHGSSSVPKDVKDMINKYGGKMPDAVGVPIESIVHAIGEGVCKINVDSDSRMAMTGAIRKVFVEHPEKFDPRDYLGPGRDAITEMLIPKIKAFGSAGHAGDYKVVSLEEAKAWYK
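40 nM FBPA preincubated 10 min at RT with compound (up to 57.5 uM final), then substrate plus GAPDH/TPI/NAD/arsenate coupling and diaphorase/resazurin added. Fluorescence read after 20 min at RT, 525/598 nm.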
Sm TGR block: inhibitors of Schistosoma mansoni thioredoxin glutathione reductase | Q962Y6 | purified TGR, DTNB reduction, TNB absorbance 405 nm | Potency, µM (top dose mostly 114 µM), for inactives: top-dose activity change, negative = inhibition, hits mostly inhibitors | hit rate 3% among 360,000 | AID 485364; further: potency means the concentration at half of the fitted maximal effect; nearly all actives have a fitted effect of over 60% in size
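Kinetic colorimetric format: TGR-catalysed, NADPH-driven DTNB reduction monitored via TNB absorbance. Enzyme dispensed at 20 nM; compound exposure 15 min at room temperature before reaction start.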
HCMV inh: blocks human cytomegalovirus replication. hit rate 4.5% among 410,000. HFF cells, HCMV-luciferase reporter, 72 h; hits give low values. AID 1259415. activity change, negative = inhibition, % at 57.5 µM; in the data active means activity change below about -60%; inconclusive means no clear call, values can overlap the other calls; inactive means above about -39%
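After 16 h attachment at 37C, HFF cells received test compound and HCMV-luciferase (1 PFU/cell); reporter luminescence read 72 h later, data normalized against buffer-only and known inhibitor Salinomycin.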
TbPYK inhibitor: T. brucei pyruvate kinase inhibition | hit rate 0.12% among 410,000 | Q57TT1 | AID 624173 | TbPYK enzyme, Kinase-Glo Plus ATP luminescence, 45 min | Potency, µM (highest dose often 76.8 µM), inactives show top-dose activity, negative = inhibition, most hits filed as inhibitors; further: potency means the concentration at half of the fitted maximal effect; nearly all actives have a fitted effect of over 50% in size
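Enzyme and substrate buffer are dispensed first and compound is pin-transferred. ADP at 130 uM final then starts the reaction, which runs 45 min at room temperature. Detection reagent is added for 10 min before luminescence is imaged.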
FMDV antiviral: foot and mouth disease virus antiviral activity; Potency, µM (titrated, usually from 57.9 µM), without a hit: at the highest dose activity change, negative = inhibition, hits mostly inhibitors; FMDV antiviral cell-based qHTS; hit rate 1.2% among 410,000; calls by dose curve; tested in HEK293T cells; further: read-out not given here; potency means the concentration at half of the fitted maximal effect; nearly all actives have a fitted effect of over 45% in size
RE007 growth inh: less growth of the S. pombe RE007 Vpr strain; S. pombe RE007 Vpr strain, BacTiter-Glo ATP luminescence, 24 h; Potency, µM (top dose mostly 92.2 µM), for inactives: top-dose activity change, negative = less growth, hits mostly inhibitors; hit rate 0.21% among 360,000; AID 651644; active means well fitted falling curve with a large enough effect; inconclusive means small, poorly fitted or top-dose-only effect; inactive means no such curve, though single readings can be large or run the other way; further: potency means the concentration at half of the fitted maximal effect; nearly all actives have a fitted effect of over 50% in size
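Fission yeast strain RE007, carrying one chromosomally integrated HIV-1 vpr copy, was seeded at OD 0.01 in PMG+AL medium with 23 nL pinned compound. After 24 h at 30 °C and 99% humidity, viability was read by BacTiter-Glo luminescence.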
Numbers without * were called inactive. Unless noted, the call rests on the fitted dose curve; in most records, active means well fitted curve in the direction sought with a large enough effect; inconclusive means small, poorly fitted or top-dose-only effect, or another doubt; inactive means no such curve, though single readings can be large; an effect the other way counts as inactive or inconclusive. On the % scale 0 is the no-effect control and ±100 the full control effect.

`O=[N+]([O-])c1cc(-c2nc(-c3ccccn3)no2)ccc1NCc1ccccc1` gave Sm TGR block 0%, HCMV inh 69, TbPYK inhibitor 2% and FMDV antiviral 28%.
Cc1cccc(-n2c(Cn3nc(C)c([N+](=O)[O-])c3C)n[nH]c2=S)c1 was read as Giardia FBPA inh -12%, Sm TGR block -24%, HCMV inh -98*, TbPYK inhibitor -29%, FMDV antiviral -13% and RE007 growth inh 12%.
`CCN(Cc1ccccc1)S(=O)(=O)c1ccc(C(=O)N(CCCN(C)C)c2nc3cc4c(cc3s2)OCO4)cc1` gave Sm TGR block -18%, HCMV inh -65*, TbPYK inhibitor 4%, FMDV antiviral -5% and RE007 growth inh 7%.
Screening CCOc1ccccc1NC(=O)Cn1cc(C(=O)c2ccc(Cl)cc2)c(=O)c2ccc(C)nc21 returned Sm TGR block 5%, HCMV inh 8, TbPYK inhibitor -9% and FMDV antiviral -3%.
Screening COc1ccc2nc(Nc3nc(CSc4ccc(C)cc4)cc(=O)[nH]3)nc(C)c2c1 returned Giardia FBPA inh 0%, Sm TGR block 10%, HCMV inh -67*, TbPYK inhibitor 6%, FMDV antiviral 4% and RE007 growth inh 3%.
For CC(C)(C)CC(C)(C)NC(=O)C(Nc1ccccc1)c1ccccc1F (stereo not given) the results were HCMV inh 48.
`Cc1ccccc1Nc1oc(-c2ccccc2)nc1-c1ccccc1F` gave Giardia FBPA inh -6%.
`Cc1ccc(S(=O)(=O)N2CCN(CC(=O)Nc3ccccc3Cl)CC2)cc1` gave Sm TGR block -19%, HCMV inh -12, TbPYK inhibitor 1%, FMDV antiviral -10% and RE007 growth inh -16%.
Cc1ccccc1CSc1ncc(Cl)c(C(=O)Nc2nc3ccc(F)cc3s2)n1 was read as Sm TGR block -6%, HCMV inh 0, TbPYK inhibitor -7% and FMDV antiviral 12%.
`Oc1ccc(N=Nc2n[nH]c(-c3ccc(Cl)cc3)n2)cc1` gave Giardia FBPA inh 4%, Sm TGR block 9%, HCMV inh -95*, TbPYK inhibitor -1%, FMDV antiviral 56% and RE007 growth inh 13%.
`Cn1c(/C=C/c2ccc(Br)cc2)c([N+](=O)[O-])c(=O)n(C)c1=O` gave Giardia FBPA inh 3%, Sm TGR block inconclusive, HCMV inh -100*, TbPYK inhibitor -3%, FMDV antiviral 16µM* and RE007 growth inh -5%.
Screening NC(=Nc1ccccc1)NN=Cc1c[nH]c2ccccc12 returned HCMV inh -85*, TbPYK inhibitor 3%, FMDV antiviral inconclusive and RE007 growth inh 20%.
For COc1cc(-c2cccs2)cc(=O)c2c(C)oc(C)c12 the results were Giardia FBPA inh inconclusive, Sm TGR block 40µM*, HCMV inh inconclusive, TbPYK inhibitor -5% and RE007 growth inh -3%.
Cc1ccc(C)c(N2CCN(C(=O)CN3C(=O)COc4ccc(S(=O)(=O)N5CCCC5)cc43)CC2)c1 was read as Sm TGR block -11%, HCMV inh -8, TbPYK inhibitor 1% and FMDV antiviral -27%.
For CCN(C(=O)Cn1c(=O)oc2cc(S(=O)(=O)N3CCCCC3)ccc21)c1ccccc1 the results were Sm TGR block -4%, HCMV inh -19, TbPYK inhibitor -2% and FMDV antiviral -16%.
O=C(COc1ccc([N+](=O)[O-])cc1)N1CCC(c2nc3ccccc3s2)CC1 was read as Sm TGR block inconclusive, HCMV inh -61*, TbPYK inhibitor 0% and FMDV antiviral inconclusive.
For CC1(C)CC(=O)C(N=Nc2cccc([N+](=O)[O-])c2)=C(O)C1 the results were Giardia FBPA inh 2%, Sm TGR block inconclusive, HCMV inh 10, TbPYK inhibitor -3%, FMDV antiviral 10% and RE007 growth inh 14%.
`Fc1ccccc1NC(=S)Nc1cccc2cnccc12` gave Giardia FBPA inh inconclusive, Sm TGR block 40µM*, HCMV inh 37, TbPYK inhibitor -6%, FMDV antiviral 13% and RE007 growth inh -23%.
Cc1scc(-c2n[nH]c(=S)n2Cc2ccccc2)c1C was read as Giardia FBPA inh 14%, Sm TGR block -14%, HCMV inh -26, TbPYK inhibitor 3.2µM*, FMDV antiviral -22% and RE007 growth inh -8%.
Screening NC(=O)c1ccc(N2CCCCCC2)c([N+](=O)[O-])c1 returned Giardia FBPA inh 4%, Sm TGR block 3%, HCMV inh -60*, TbPYK inhibitor 1%, FMDV antiviral -9% and RE007 growth inh -14%.
For CN1CCN(c2ccc(C(=O)c3ccc(Br)cc3)cc2[N+](=O)[O-])CC1 the results were Giardia FBPA inh -4%, Sm TGR block 1%, HCMV inh -68*, TbPYK inhibitor 1%, FMDV antiviral inconclusive and RE007 growth inh -7%.
`CNC(=O)[C@@H]1C[C@H](Sc2nc3ccccc3[nH]2)CN1Cc1ccccc1C(F)(F)F` gave FMDV antiviral -9%.
Screening c1ccc(CC(Nc2cccnc2)c2ccccc2)cc1 (stereo not given) returned HCMV inh -9.
`Cc1ccc2nc(-c3ccccn3)c(N)n2c1` gave HCMV inh 40, TbPYK inhibitor inconclusive, FMDV antiviral 14µM* and RE007 growth inh inconclusive.
O=C(CN1CCCCC1)Nc1cccc(Cl)c1Cl was read as Giardia FBPA inh 1%, Sm TGR block 5%, HCMV inh 1, TbPYK inhibitor -9%, FMDV antiviral 3% and RE007 growth inh -19%.
Screening O=S(=O)(c1ccc(-c2cc(C(F)(F)F)on2)s1)N1CCN(c2cccc(Cl)c2)CC1 returned Sm TGR block 2%, HCMV inh -11, TbPYK inhibitor 4% and FMDV antiviral -16%.
CCOC(=O)N/N=C1\CC(C)CC(C)(C)C1 (stereo not given) was read as Giardia FBPA inh 0%, Sm TGR block -7%, HCMV inh -4, TbPYK inhibitor 2%, FMDV antiviral -1% and RE007 growth inh -21%.
